The record followed here is the supplement of paper PMC13380429.

The subject of assay [1] is Vero E6 infected with SARS-CoV-2. In words: morphology score (similarity to uninfected cells); higher = more like uninfected cells. Particulars: 24 h.
The test system is the same in assay [2]. In words: SARS-CoV-2 infection rate relative to infected DMSO; higher = more infection, active = 60 or less. Particulars: 24 h.

In assay [1], `Fc1ccc(C(OCCN2CCN(CCCc3ccccc3)CC2)c2ccc(F)cc2)cc1` [vanoxerine] (0.833333 µM) displayed a morphology score of 0.275. For the same molecule, the SARS-CoV-2 infection rate in assay [2] is 86% (inactive).
In assay [1], `CCC(=O)OCN1C(=O)C=CC1=O` (10 µM) yielded a morphology score of 0.14. Also, the SARS-CoV-2 infection rate in assay [2] is 97% (inactive).
In turn, `Clc1ccc(C2(c3ccc(-c4cn[nH]c4)cc3)CCNCC2)cc1` (0.833333 µM) came in with a morphology score in assay [1] of 0.29. In addition, the SARS-CoV-2 infection rate in assay [2] is 112% (inactive).
As to `O=c1cc[nH]c(=S)[nH]1` [2-thiouracil] (10 µM), in assay [1], the morphology score was 0.0168. Further, in assay [2], the SARS-CoV-2 infection rate was 108% (inactive).
For the molecule `O=C(c1ccc(F)cc1)C1CCN(CCCCc2ccccc2)CC1` [4-(4-fluorobenzoyl)-1-(4-phenylbutyl)-piperidine] (10 µM), in assay [1], the morphology score was -0.00104. In addition, in assay [2], the SARS-CoV-2 infection rate was 110% (inactive).
The molecule `Cc1nc(Nc2n[nH]c3c2CN(C(=O)N[C@H](CN(C)C)c2ccccc2)C3(C)C)c2sccc2n1` (10 µM) returned a morphology score in assay [1] of -0.232. Besides, the SARS-CoV-2 infection rate in assay [2] is 111% (inactive).
Turning to `COc1cc2c(cc1O)C(CCc1ccc(Cl)cc1)N(C)CC2` (stereo unspecified) (10 µM), the morphology score in assay [1] came to 0.298. In assay [2], the SARS-CoV-2 infection rate is 72% (inactive).
On to `CCOC(=O)[C@@]1(CCCCCCOc2ccc(Cl)cc2)CO1` [etomoxir] (10 µM), for which the morphology score in assay [1] was -0.0546. In assay [2], the SARS-CoV-2 infection rate is 109% (inactive).
For the molecule `Cc1cc(C)c(CNC(=O)c2cc(-c3ccc(N4CCN(C)CC4)nc3)cc3c2c(C)cn3C(C)C)c(=O)[nH]1` (10 µM), the morphology score in assay [1] was 0.171. In assay [2], the SARS-CoV-2 infection rate was 98% (inactive).
In turn, `Cn1cc(CCn2cnc(-c3cnn(C)c3)c2-c2ccc(C#N)cc2)cn1` (10 µM) had a morphology score in assay [1] of 0.0344. Further, the SARS-CoV-2 infection rate in assay [2] was 97% (inactive).
As for `CC(C)NCC(O)COc1cccc2[nH]ccc12` (stereo unspecified) [pindolol] (10 µM), in assay [1], the morphology score came to 0.0938. Further, the SARS-CoV-2 infection rate in assay [2] was 104% (inactive).
With `NC[C@@H](O)CC(=O)O` [aminohydroxybutyric-acid] (10 µM), in assay [1], the morphology score stood at 0.226. Further, the SARS-CoV-2 infection rate in assay [2] was 92% (inactive).
Molecule `NCCc1cc(O)c(O)cc1O` [oxidopamine] (10 µM) yielded a morphology score in assay [1] of 0.0957. Further, the SARS-CoV-2 infection rate in assay [2] is 102% (inactive).
`C[C@@H]1CN(Cc2ccc(F)cc2)[C@@H](C)CN1C(=O)c1cc2c(C(=O)C(=O)N(C)C)cn(C)c2cc1Cl` [talmapimod] (10 µM) returned a morphology score in assay [1] of 0.103. Further, the SARS-CoV-2 infection rate in assay [2] is 88.5% (inactive).
`Sc1nc2ccccc2s1` [benzo[d]thiazole-2(3H)-thione] (10 µM) gave a morphology score in assay [1] of 0.0522. Moreover, the SARS-CoV-2 infection rate in assay [2] was 104% (inactive).
Molecule `O=C(O)c1cc(=O)c2c(OCC(O)COc3cccc4oc(C(=O)O)cc(=O)c34)cccc2o1` [cromoglicic-acid] (10 µM) yielded a morphology score in assay [1] of 0.204. Also, in assay [2], the SARS-CoV-2 infection rate is 87% (inactive).
In the case of `COC(=O)C1=C(C)NC(C)=C(C(=O)OCCSc2ccccc2)[C@@H]1C` (10 µM), the morphology score in assay [1] was 0.0793. Further, in assay [2], the SARS-CoV-2 infection rate was 94.5% (inactive).
Turning to `Cc1c(NC(=O)c2cc3c(s2)CCCC3)cccc1-c1cn(C)c(=O)c(Nc2ccc(C3C(=O)N(C)CCN3C)cc2)n1` (stereo in doubt) (10 µM), the morphology score in assay [1] turned out to be 0.45. For the same molecule, the SARS-CoV-2 infection rate in assay [2] is 69% (inactive).
Taken in the same sequence, the figures for `CC(C)[C@H](N)C(=O)OCCOCn1cnc2c(=O)nc(N)[nH]c21` [valaciclovir] (10 µM) were -0.0293 and 116% (inactive).
In the case of `CC(=O)OCC(=O)[C@@]12N=C(C)O[C@@H]1C[C@H]1[C@@H]3CCC4=CC(=O)C=C[C@]4(C)[C@H]3[C@@H](O)C[C@@]12C` [Deflazacort (Calcort)] (10 µM), the morphology score in assay [1] is 0.0216. Also, the SARS-CoV-2 infection rate in assay [2] was 97.5% (inactive).
On to `Cc1cc2ncc(C(=O)NCC(C)(C)NCC(=O)N3CCC[C@H]3C#N)cn2n1` [anagliptin] (10 µM), for which the morphology score in assay [1] was -0.112. In addition, in assay [2], the SARS-CoV-2 infection rate is 110% (inactive).
Taken in the same sequence, the figures for `CCOC(=O)c1ccc(-n2cc(Cc3cnc(OCC)nc3)c(=O)nc2SCc2ccc(F)cc2)cc1` (10 µM) were 0.18 and 90.5% (inactive).
Consider `CNCC(O)c1ccc(O)c(O)c1` (racemic) [DL-Adrenaline] (10 µM), for which the morphology score in assay [1] worked out at 0.188. Further, in assay [2], the SARS-CoV-2 infection rate was 109% (inactive).
`CCC[C@@H]1CC2=CC(=O)CC[C@]2(C)[C@H]2CC[C@@]3(C)[C@@H](CC[C@@]3(O)CCC(=O)O)[C@H]12` (10 µM): the morphology score in assay [1] worked out at 0.105. Besides, in assay [2], the SARS-CoV-2 infection rate was 104% (inactive).
The molecule `CC(COc1ccccc1Cc1ccccc1)N1CCCCC1` (stereo unspecified) [benproperine] (10 µM) displayed a morphology score in assay [1] of 0.214. In addition, the SARS-CoV-2 infection rate in assay [2] is 79% (inactive).
As to `Cc1cc(N2CCOCC2)cc2[nH]c(-c3c(NC[C@@H](O)c4cccc(Cl)c4)cc[nH]c3=O)nc12` (0.833333 µM), in assay [1], the morphology score amounted to 0.0224. In addition, the SARS-CoV-2 infection rate in assay [2] was 110% (inactive).
With `C[C@H](NC(=O)/C(C#N)=C/c1cccc(Br)n1)c1ccccc1` (0.833333 µM), in assay [1], the morphology score is -0.0278. The SARS-CoV-2 infection rate in assay [2] was 118% (inactive).
In the case of `Cc1ncc([N+](=O)[O-])n1CCO` [metronidazole] (10 µM), the morphology score in assay [1] was -0.0912. Besides, the SARS-CoV-2 infection rate in assay [2] is 118% (inactive).
